HTT-AS promoter: HTT-AS promoter activation; 0.24% of 48,000 active; Potency, µM (highest dose often 57.5 µM), most hits filed as activators; HEK293 HTT-AS promoter firefly luciferase reporter, 24 h; response scale: percent change from vehicle, -100% = no light; AID 1508624; further: nearly all actives have a fitted effect of over 55% in size
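HEK293 cells carrying firefly luciferase reporters were seeded at 2,500 per well in Opti-MEM and cultured for 24 h. They were then treated with compounds at up to 57.5 uM final for 24 h at 37 degrees C before Dual-Glo luminescence readout.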
HTT promoter inh: HTT promoter inhibition | HEK293 HTT promoter firefly luciferase reporter, 24 h | Potency, µM (doses to about 57.5 µM), hits mostly inhibitors | 0.93% of 48,000 active | AID 1508623; further: nearly all actives have a fitted effect of over 50% in size
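Quantitative HTS used concentration series of up to 57.5 uM final on HEK293 luciferase reporter cells, 24 h at 37 degrees C. Readout was Dual-Glo firefly luminescence.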
TSG101-PTAP inh: TSG101-PTAP interaction inhibition, HIV-1 budding | Potency, µM (titrated, usually from 115 µM), most hits filed as inhibitors | Fluorescence polarization, FITC-PTAP peptide/Tsg101, 20 min | Q99816 | 44,000 tested, under 10 active | AID 1347069
Target sequence (Q99816 whole entry, looked up): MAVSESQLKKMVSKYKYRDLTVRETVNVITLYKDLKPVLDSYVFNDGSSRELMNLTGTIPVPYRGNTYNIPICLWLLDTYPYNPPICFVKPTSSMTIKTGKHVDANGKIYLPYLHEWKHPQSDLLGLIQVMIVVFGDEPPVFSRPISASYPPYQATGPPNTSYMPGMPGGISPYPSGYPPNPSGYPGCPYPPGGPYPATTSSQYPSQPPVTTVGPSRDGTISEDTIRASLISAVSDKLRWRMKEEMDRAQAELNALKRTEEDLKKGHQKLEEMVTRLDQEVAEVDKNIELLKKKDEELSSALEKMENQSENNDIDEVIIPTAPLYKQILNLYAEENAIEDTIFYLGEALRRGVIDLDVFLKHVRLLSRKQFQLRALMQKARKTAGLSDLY
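Steps: Tsg101 binding domain (10 uM final) in HEPES pH 7.5/NaCl/Tween 20/EDTA/TCEP; add compound; add FITC-PTAP peptide (50 nM final); incubate 20 min r.t.; read polarization.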
FH mod: Identification of activators of human fumarate hydratase by quantitative high-throughput screening. Potency, µM (titrated, usually from 79.9 µM), actives largely listed as inhibitors. 0.22% of 54,000 active. FH coupled MDH/diaphorase resazurin fluorescence, 15 min; further: the screen sought activators but most active calls are inhibition curves; nearly all actives have a fitted effect of over 45% in size
Hits are given with their value; . = inactive; ? = inconclusive; / = not tested or not shown. This is a sample that favours compounds with a hit; in the whole collection about 1.3% have one here. The call rests on the fitted dose curve; in most records, active means well fitted curve in the direction sought with a large enough effect; inconclusive means small, poorly fitted or top-dose-only effect, or another doubt; inactive means no such curve, though single readings can be large; an effect the other way counts as inactive or inconclusive.

SMILES	HTT-AS promoter	HTT promoter inh	TSG101-PTAP inh	FH mod
Cc1ccc2c(c1)N(C(=O)c1ccc(F)cc1)C(C)(C)CC2(C)c1ccccc1 (stereo unspecified)	.	28.2µM	.	?
CCc1ccc(NCc2cccn2-c2nnc(N3CCCCCC3)s2)cc1	.	10µM	.	.
CCOc1cc(CNC(=O)CSc2n[nH]c(-c3ccccc3)n2)cc(OCC)c1OCC	.	.	.	.
Cc1ccc(-c2c(C)n3c4c(=O)n(C)c(=O)n(C)c4nc3n2CCCO)cc1	.	10µM	.	.
COc1ccc(OCC(=O)Nc2cc(-c3nc4ccccc4o3)ccc2Cl)cc1	10µM	.	.	.
C[C@@H]1CC[C@]2(C)C3(C)CC[C@@]2(OC3=O)[C@@]12C[C@H](c1ccoc1)OC2=O	/	/	/	.
Cc1cc(C)cc(NC(=O)c2cc(S(=O)(=O)NCCC3=CCCCC3)ccc2F)c1	.	.	.	?
O=C(Nc1ccccc1)c1ccc(Nc2nnc(-c3ccc(O)cc3)c3ccccc23)cc1	/	/	/	.
Cc1ccc(C(=O)Nc2ccc(Br)cc2)cc1S(=O)(=O)N1CCOCC1	.	20µM	.	.
Cn1cc(-c2ccc3nnc(Sc4ccc5nn(C)cc5c4)n3n2)cn1	/	/	/	.
Cn1c(=O)c2sccc2n2c(CCCC(=O)Nc3ccc(Oc4ccc(Cl)cc4)cc3)nnc12	.	40µM	.	?
CC(C)c1ccc(Nc2c(-c3ccccn3)nc3ccccn23)cc1	.	25µM	.	.
Cc1ccc(NC(=O)C2CCCN(S(=O)(=O)c3c(C)n[nH]c3C)C2)cc1Cl (stereo unspecified)	.	?	.	.
CC1CCN(c2nc3ccc(C(=O)NCCc4ccc(S(N)(=O)=O)cc4)cc3s2)CC1	?	0.4µM	.	.
Cc1ccc(N2C(=O)CSC23C(=O)N(Cc2ccccc2F)c2ccccc23)cc1F (stereo unspecified)	.	25µM	.	.
CN1C(=O)c2ccccc2Sc2ccc(NC(=O)N3CCN(c4ccccc4)CC3)cc21	.	25.1µM	.	.
Cc1cccc(N2CCN(S(=O)(=O)c3ccc4c(c3)C(C(C)C)C(=O)N4)CC2)c1C (stereo unspecified)	.	12.6µM	.	?
Cc1ccc(-c2cc(NC(=O)c3ccccc3Cl)on2)cc1	4.5µM	.	.	.
C=CC(C)(O)CC/C=C(\C)C1CC=C(C)C(=O)O1 (stereo unspecified)	/	/	/	.
COc1cc(CNC(=O)c2cc3n(n2)CCCN(Cc2ccc(C)cc2)C3=O)cc(OC)c1OC	.	?	.	.
O=C(Nc1ccc(C(F)(F)F)cc1)c1cc(S(=O)(=O)N2CCCc3ccccc32)ccc1F	.	?	.	?
C[C@@H]1C(=O)OC[C@H]2C(C(=O)O)=C[C@@H]3CC(C)(C)C[C@]312	/	/	/	.
C[N+](C)(C)CCOP(=O)(O)OP(=O)([O-])OC[C@H]1O[C@@H](n2ccc(N)nc2=O)[C@H](O)C1O (stereo partly specified)	/	/	/	.
Cc1ccccc1NCc1cccn1-c1nnc(N2CCC(C)CC2)s1	.	.	.	.
O=C1NCCSc2c1sc1ccc(O)cc21	/	/	/	.
SMILES	HTT-AS promoter	HTT promoter inh	TSG101-PTAP inh	FH mod
Cc1n[nH]c(C)c1S(=O)(=O)N1CCCC(C(=O)Nc2ccc(Cl)cc2)C1 (stereo unspecified)	.	28.2µM	.	.
COc1ccc(-c2noc(N3CCC(C(=O)N4CCN(c5cccc(C)c5C)CC4)CC3)n2)cc1	.	?	.	.
Fc1ccc(-n2ncc3c(NCCCc4ccccc4)ncnc32)cc1	8.91µM	.	.	.
CC1Cc2cc(S(=O)(=O)NCc3ccccc3Cl)ccc2N1C(=O)C1CCC1 (stereo unspecified)	.	28µM	.	.
Cc1ccccc1Nc1c(-c2c(F)cccc2Cl)nc2ccc(Br)cn12	.	.	.	.
Cc1ccc(-n2ncc3c(NCCc4ccccc4)ncnc32)cc1C	?	.	.	.

Screens deposited in PubChem BioAssay by National Center for Advancing Translational Sciences (NCATS).
